KB-3-1 tox: KB-3-1 parental cell cytotoxicity; KB-3-1 viability, CellTiter-Glo ATP luminescence, 72 h; Potency, µM (doses to about 46.1 µM), usual class: cytotoxic; 400,000 tested, 1.4% active; AID 1347075; further: potency means the concentration at half of the fitted maximal effect; on the % scale 0 is the no-effect control and ±100 the full control effect; nearly all actives have a fitted effect of over 60% in size
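Parental KB-3-1 viability, qHTS format: 72 h compound exposure, 37 °C; CellTiter-Glo; media-only wells and DMSO plates as controls; concentration-effect fits on corrected data.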
MCF10A rereplic: inducers of DNA re-replication in MCF 10A breast cells | MCF 10A DNA re-replication, Hoechst nuclear intensity, 48 h | Potency, µM (highest dose often 46.1 µM), for inactives: at the top dose activity, positive = re-replication, usual class: activators | 350,000 tested, 2.9% active; further: potency means the concentration at half of the fitted maximal effect; % of control where 0% means no effect; nearly all actives have a fitted effect of over 50% in size
IL1B secr inh: blocks inflammasome-driven IL-1 beta release. AID 743279. THP-1 LPS/ATP IL-1B secretion, AlphaLISA, 16 h; active compounds read low. activity change, % at 57.5 µM. 360,000 tested, 4.7% active; in the data active means activity change below about -50%; inconclusive means mostly about -30% to -49%; further: on the % scale 0 is the no-effect control and ±100 the full control effect
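THP-1 cells pretreated 1 hr with compounds (up to 57.5 uM final), then stimulated with LPS (250 ng/mL final) plus ATP (1.25 mM final); secreted IL-1B measured by AlphaLISA after 16 hr, decreased signal indicating inhibition.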
KB-V1 MDR tox: kills drug-selected multidrug resistant KB-V1 cells. KB-V1 MDR cells viability, CellTiter-Glo, 72 h. Potency, µM (doses to about 46.1 µM), actives largely listed as cytotoxic. 400,000 tested, 3.4% active. AID 1347076; further: potency means the concentration at half of the fitted maximal effect; on the % scale 0 is the no-effect control and ±100 the full control effect; nearly all actives have a fitted effect of over 60% in size
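Readout: CellTiter-Glo luminescence, 10 min after addition. Cells: KB-V1 MDR subline, 72 h at 37 degrees C with compound. Analysis: corrected, normalized data fitted to concentration-effect curves.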
SW480 rerep: inducers of DNA re-replication in SW480 colon cancer cells | SW480 DNA re-replication, Hoechst DNA content imaging, 48 h | Potency, µM (top dose mostly 46.1 µM), without a hit: top-dose re-replication activation, most hits filed as activators | 340,000 tested, 1.8% active | AID 624297; further: potency means the concentration at half of the fitted maximal effect; % of control where 0% means no effect; nearly all actives have a fitted effect of over 55% in size
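Compounds, transferred as 23 nL by pin tool, were incubated with cells for 48 hr; DNA content per nucleus was then quantified by Hoechst staining and fluorescence plate imaging.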
Numbers without * were called inactive; i = inactive; ? = inconclusive; . = not tested or not shown; [ ] = dose if it differs, or a comment. Compounds with a hit are over-represented: about 9.9% of the library has one in this group of screens. Unless noted, the call rests on the fitted dose curve; in most records, active means well fitted curve in the direction sought with a large enough effect; inconclusive means small, poorly fitted or top-dose-only effect, or another doubt; inactive means no such curve, though single readings can be large; an effect the other way counts as inactive or inconclusive.

SMILES	KB-3-1 tox	MCF10A rereplic	IL1B secr inh	KB-V1 MDR tox	SW480 rerep
CCOC(=O)c1ccccc1OC(=O)NNc1ccccc1	12µM*	4%	0	i	-7%
Cc1cc([N+](=O)[O-])nn1CCCC(=O)N1CCN(c2ccccc2)CC1	i	1%	-6	i	-4%
CN(C)c1ccc(/C=C/c2cc(=O)[nH]c3ccccc23)cc1	i	.	.	i	.
COc1ccc2c(c1)c(C(=O)N/N=C/c1ccc(O)c(O)c1)c(C)n2C	i	0%	34	i	-3%
O=C(Nc1nc(-c2ccc(Cl)cc2)cs1)NC1CCCCC1	?	?	0	13µM*	.
O=C(Nc1ccc(-c2ccccc2)cc1)c1ccccc1	21µM*	?	15	i	-1%
CN(Cc1cccc2cnccc12)C(=O)c1cc(COc2ccc(F)cc2F)on1	i	16%	?	?	-6%
O=C1Nc2ccc3c(c2C1=Cc1cc2c(cc1Br)OCO2)OCO3	5.2µM*	5.2µM*	-13	?	18µM*
O=C(CSc1nnc(-c2cccs2)n1-c1ccccc1)N1CCCc2ccccc21	i	?	?	16µM*	16%
Cc1cc2nc(C)n(CCCNC(=O)Nc3cccc4ccccc34)c2cc1C	?	?	?	16µM*	5%
Clc1ccccc1Cn1nc(-c2ccccc2)nc1-c1ccccc1	i	25%	0	15µM*	4%
Cc1ccc(OCC(=O)Nc2ccc(S(=O)(=O)N(Cc3ccccc3)c3ccccc3)cc2)cc1	i	.	.	?	.
CCN1CCN(c2ccc(S(=O)(=O)N3CCCCC3)cc2NC(=O)c2ccc(OC(F)F)cc2)CC1	i	6%	-76*	i	-4%
O=C1C=C(C#Cc2ccccc2)C[C@@H](c2ccc(F)cc2)C1	?	.	-85*	i	.
N#C/C(=C(\O)c1cc(Cl)sc1Cl)c1nc2ccccc2[nH]1	i	21µM*	3	i	?
OC[C@@H](O)[C@@H](O[C@@H]1O[C@H](CO)[C@H](O)[C@H](O)[C@H]1O)[C@H](O)[C@@H](O)CO	i	2%	35	i	-14%
Cc1cccc(C)c1NC(=O)CN(C)c1ccc(C(F)(F)F)cn1	i	1%	-6	i	12µM*
CCCC[n+]1c(/C=C/c2ccc(N(C)C)cc2)sc2ccccc21	1.8µM*	.	.	i	.
Cc1cccc(NC(=O)c2sc(Cl)nc2C)c1C	?	25%	4	i	-43%
COC(=O)COc1cccc2c(=O)n(CC(=O)NCc3ccc(F)cc3)ccc12	1.5µM*	10µM*	-13	?	5.8µM*
COc1cc2c(cc1OC)C(c1cccc(Cl)c1)CC(=O)N2 (stereo not drawn)	i	0%	68	i	-6%[9.22 µM]
O=C(Nc1cccc(Cl)c1)c1cc2c(=O)[nH]c3ccccc3c2s1	i	.	.	i	.
COc1ccc(Nc2cccccc2=O)cc1	i	-183%[0.0737 µM]	?	i	-6%
CC(C)(C)OC(=O)N1CCC(c2c(C(=O)NC3CCCCC3)cnn2-c2cccc(Cl)c2)CC1	i	.	.	i	.
CCCCOc1ccc(C(O)(CC)CCN2CCOCC2)cc1 (stereo not drawn)	i	-8%	?	?	-3%
SMILES	KB-3-1 tox	MCF10A rereplic	IL1B secr inh	KB-V1 MDR tox	SW480 rerep
CCN1CCN(Cc2c3ccccc3cc3ccccc23)CC1	?	8%	-86*	?	-1%
CC(=O)Nc1cccc(-c2ccnc3c2CC(C)(C(=O)NCC2CC2)O3)c1 (stereo not drawn)	12µM*	.	69	i	.
O=C(NC1CCCCC1)c1c(O)nc2sccn2c1=O	?	8%	19	?	-554%
Cc1cc(C)c(C)c(S(=O)(=O)N2CCN(C(=O)CNC(=O)c3ccco3)CC2)c1C	i	6%	-12	i	-11%
O=C(CCCCl)Nc1c2c(nn1-c1ccccc1)CSC2	i	0%	-2	?	-32%
O=C(O)CCN1C(=O)c2ccc(NC(=O)c3cccs3)cc2C1=O	i	21µM*	0	i	11%
CCc1ccc(NC(=O)N2CCN(Cc3nc4ccc(C)cc4o3)CC2)cc1	i	.	.	i	.
CCOC(=O)/C(=C\C=C\c1ccccc1)NC(=O)c1ccccc1	i	-3%	-90*	4.6µM*	-2%
COc1ccc(C(=O)N2N=C(c3cccs3)CC2c2ccccc2O)cc1 (stereo not drawn)	i	24%	25	i	16µM*
O=C(CSc1nc2cc3ccccc3cc2[nH]1)Nc1cccc(C(F)(F)F)c1	i	.	.	i	.
COCCCn1c(N)c(-c2nc3ccccc3n2C)c2nc3ccccc3nc21	i	23µM*	?	i	?
COC(=O)c1ccc(NS(=O)(=O)c2cc(-c3cc(C)no3)ccc2OC)cc1	5.8µM*	25%	35	?	18µM*
COc1ccc(Cl)cc1N1C(=O)/C(=C\c2sccc2C)N=C1SCC(=O)NC1CC1	i	-3%	?	21µM*	10%
NC(=S)N/N=C/c1ccccc1OCc1cccc(Cl)c1	18µM*	?	-26	i	?
O=C(Nc1cccnc1Cl)c1ccc(S(=O)(=O)N2CCCCCC2)cc1	i	-5%	-1	9.2µM*	-1%
O=[N+]([O-])c1ccc(N2CCOCC2)c([N+](=O)[O-])c1	i	1%	4	i	-11%
NC1=NC(S)C2N=CN=C2N1 (stereo not drawn)	.	?	.	.	18%
CCCN(S(=O)(=O)c1ccccc1F)S(=O)(=O)c1ccccc1Br	i	21µM*	1	i	?
CC1=NN(C(=O)COc2ccccc2C)C(O)(c2ccc(Cl)cc2)C1 (stereo not drawn)	i	25%	-12	13µM*	-85%
O=C(COC(=O)/C=C/c1ccc([N+](=O)[O-])cc1)NNC(=O)c1ccccc1	i	0%	-16	i	-7%
Clc1ccc2c(NNc3ccccc3Cl)ccnc2c1	i	12%	1	i	-4%
Cc1ccc(C2=NN(C(=O)CSc3nccn3C)C(c3ccco3)C2)cc1 (stereo not drawn)	?	?	?	9.2µM*	12µM*
COc1ccc(-c2sc3ccccc3c2-c2ccc(O)cc2)cc1	?	?	0	i	6%
